Source: PubChem
Shown are actives, neighbours in structure and some others; about 4% of the full set was active somewhere.
Mtb FBA inh: Mtb fructose-bisphosphate aldolase inhibition | 2.3% of 360,000 active | purified M. tuberculosis FBA, fluorescence read-out | P9WQA3 | inhibition, % at 1 µM; in the data active = inhibition above about 27%
Target sequence (P9WQA3 whole entry, looked up): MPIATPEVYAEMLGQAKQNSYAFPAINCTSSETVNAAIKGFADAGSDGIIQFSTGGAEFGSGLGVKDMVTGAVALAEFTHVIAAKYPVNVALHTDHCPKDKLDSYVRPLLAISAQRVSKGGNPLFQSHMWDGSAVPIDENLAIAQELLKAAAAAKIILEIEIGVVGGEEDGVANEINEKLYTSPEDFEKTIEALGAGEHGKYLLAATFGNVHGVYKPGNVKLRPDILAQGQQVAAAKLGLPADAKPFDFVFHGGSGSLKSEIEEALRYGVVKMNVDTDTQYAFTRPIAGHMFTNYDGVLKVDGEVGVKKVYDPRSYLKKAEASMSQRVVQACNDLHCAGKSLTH
MazEF act: increases E. coli MazEF RNase cleavage of RNA. P0AE70. activation, % at 20 µM. 0.32% of 350,000 active. FAM/BHQ RNA-DNA oligo cleavage fluorescence, 5 h; in the data active = activation above about 50%
Target sequence (P0AE70 whole entry, looked up): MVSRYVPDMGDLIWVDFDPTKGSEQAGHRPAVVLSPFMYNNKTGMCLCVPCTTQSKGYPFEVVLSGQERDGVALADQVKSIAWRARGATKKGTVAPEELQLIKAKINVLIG
CCHFV vOTU inh: CCHFV vOTU protease inhibition; Pep-AMC fluorescence; inhibition, % at 11.5 µM; 0.55% of 370,000 active; AID 651958
GDH-TPI counter: counter-screen for M. tuberculosis FBA inhibitors: GDH-TPI coupled enzymes | GDH-TPI coupled enzyme counterscreen, NADH absorbance | inhibition, % at 4.8 µM | 1.2% of 360,000 active | AID 588335
Mtb betalactam: beta-lactam sensitization of Mtb H37Rv; 0.27% of 330,000 active; inhibition, % at 25 µM; M. tuberculosis H37Rv growth with meropenem, percent inhibition; AID 434955; call rule not given here;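 also: growth measured after seven days incubation then overnight dye step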
Large screens that a line does not name were inactive; ! = repeats disagree. Rule as the data show it, unless noted: active = inhibition above about 30%; inactive = the rest.

O=C(N/N=C/c1ccsc1)c1cc(-c2cccs2)nc2ccccc12	none
Cc1ccc(NC(=O)C2CCCN(c3nnc(-n4cccc4)s3)C2)cc1C (stereo not given)	none (no result: Mtb FBA inh, MazEF act, GDH-TPI counter, Mtb betalactam)
N#C/C(=C\c1c(N2CCOCC2)nc2ccccn2c1=O)C(=O)NC1CCS(=O)(=O)C1 (stereo not given)	Mtb FBA inh active
O=C(O)c1ccc(N/N=C/C2=C(N3CCOCC3)C(=C\c3ccccc3)/CC2)cc1	none
O=C(NCc1ccc(F)cc1)Nc1ccc(Cl)cc1	none
COc1ccc(-c2nnc(SCC(=O)Nc3ccc(S(=O)(=O)Nc4cc(C)nc(C)n4)cc3)n2-c2ccc(OC)cc2)cc1	none (no result: Mtb FBA inh, MazEF act, GDH-TPI counter, Mtb betalactam)
Cc1ccc(-c2c(NC(=O)c3ccco3)oc3ccccc3c2=O)cc1	none
C[C@@H](NC(=O)/C(C#N)=C/c1ccc(O)c(O)c1)c1ccccc1	none
CN(C)S(=O)(=O)c1ccc(NC(=O)c2cc(-c3cccs3)nc3ccccc23)cc1	none
O=C(N/N=C/c1cccc2ccccc12)c1cccc(F)c1	GDH-TPI counter 34
CCN(CC)C(=O)c1sc2[nH]c(=S)n(-c3ccccc3)c(=O)c2c1C	GDH-TPI counter 33.2
CSc1ccc(-c2cc(=O)c3ccccc3o2)cc1	Mtb FBA inh active, GDH-TPI counter 45.4
O=C1NC(=S)N/C1=C/c1cc([N+](=O)[O-])ccc1O	GDH-TPI counter 34
CN[C@H]1C[C@H]2c3[nH]c4c(-c5cccc(C)c5)cccc4c3CCN2C[C@H]1[C@H](C)O	none (no result: Mtb FBA inh, MazEF act, GDH-TPI counter, Mtb betalactam)
O=C(Nc1ccc([N+](=O)[O-])cc1)N1CCCCC1	GDH-TPI counter 45
O=C(OCc1cn(Cc2cccc(F)c2)nn1)N1CCCCC1	none (no result: Mtb FBA inh, MazEF act, GDH-TPI counter, Mtb betalactam)
CCOc1nc(Nc2cc(Cl)ccc2OC)nc(OCC)n1	none
COc1ccc(C(=O)/C=C/N2CCCCC2)cc1OC	GDH-TPI counter 50.0
Cc1nc2c(c3c1[nH]c1ccccc13)C(O)CC(C)(C)C2 (stereo not given)	Mtb FBA inh 120.1
N#Cc1cc2c([nH]c1=S)CCCC2	none
O=C(NNC(=S)Nc1cccc2ccccc12)c1cccc(Br)c1	GDH-TPI counter 35
Cc1cc(=O)oc2cc(Nc3ccccc3)ccc12	none
CC(NC(=O)/C(C#N)=C/c1ccc(OCC(=O)O)cc1)c1ccccc1 (stereo not given)	GDH-TPI counter 37
CCN(CC)c1ccc(C(=O)OCC(=O)NCC2CCCO2)cc1 (stereo not given)	GDH-TPI counter 32
COc1ccc(N2CCCN(CC(=O)Nc3ccc(Cl)cc3)CC2)cc1	none (no result: Mtb FBA inh, MazEF act, GDH-TPI counter, Mtb betalactam)
O=Cc1ccc(OC(=O)C2CC(=O)N(c3ccc(F)cc3)C2)cc1 (stereo not given)	GDH-TPI counter 31
C=CS(=O)(=O)N(Cc1ccc(F)cc1)C(=C)C(=O)OC	none (no result: Mtb FBA inh, MazEF act, GDH-TPI counter, Mtb betalactam)
CC(=O)c1c(C)nc2ccccc2c1N	none
O=C(NCc1ccco1)/C(=C/C=C\c1ccccc1)NC(=O)c1ccc(Br)o1	GDH-TPI counter 35
O=c1c(N2CCOCC2)coc2ccccc12	none
O=C(N/N=C/C=C/c1ccc2c(c1)OCO2)C(O)c1ccccc1 (stereo not given)	GDH-TPI counter 56
O=C(NC1=NCCS1)c1cc(-c2cccnc2)nc2ccccc12	none
COC(=O)c1ccccc1NC(=O)NCc1ccccc1	none
CCOC(=O)CC[C@H]1CC[C@]2(CCCN(S(=O)(=O)C3CCCCC3)C2)O1	none (no result: Mtb FBA inh, MazEF act, GDH-TPI counter, Mtb betalactam)
CCOc1ccc(-c2cc(C)[n+](CCN3CCOCC3)c(-c3ccc(OCC)cc3)c2)cc1	GDH-TPI counter 41
Cn1c(SCc2ccc(C(C)(C)C)cc2)nnc1-c1ccco1	none (no result: Mtb FBA inh, MazEF act, GDH-TPI counter, Mtb betalactam)
COc1cc(C(=O)Nc2cc(-c3cn4cccnc4n3)ccc2C)cc(OC)c1OC	Mtb FBA inh active
CCOC(=O)c1nn(-c2ccc3c(c2)CCN3C(C)=O)cc1O	Mtb FBA inh active
CC(=O)OCCn1c2nc(=O)[nH]c(=O)c-2nc2cc(C)c(C)cc21	MazEF act 480
CC#CC[N+](C)(C)CCCCCCCC	none
O=C1NC(=Nc2ccccc2)S/C1=C\c1ccccc1	GDH-TPI counter 33
COc1cccc2c1cc1c(=O)n(CC(=O)NCCCN3CCCCC3)nc(C)n12	Mtb FBA inh 115.8 (no result: CCHFV vOTU inh)
O=C(N/N=C/c1cc2cc3c(cc2nc1Cl)OCO3)c1ccncc1	GDH-TPI counter 69
